# Screening results (PubChem BioAssay)
# Only a selection was taken, and hits are over-represented in it overall.
# ST2 IL33 inh: blocks human ST2 binding to IL-33 | AID 1259354 | Q01638 | hit rate 2.3% among 78,000 | inhibition, % for hits at 17 µM | AlphaLISA ST2-Fc/biotin-IL-33 interaction, 1 h; in the data active = inhibition above about 30%
# Target sequence (Q01638 whole entry, looked up): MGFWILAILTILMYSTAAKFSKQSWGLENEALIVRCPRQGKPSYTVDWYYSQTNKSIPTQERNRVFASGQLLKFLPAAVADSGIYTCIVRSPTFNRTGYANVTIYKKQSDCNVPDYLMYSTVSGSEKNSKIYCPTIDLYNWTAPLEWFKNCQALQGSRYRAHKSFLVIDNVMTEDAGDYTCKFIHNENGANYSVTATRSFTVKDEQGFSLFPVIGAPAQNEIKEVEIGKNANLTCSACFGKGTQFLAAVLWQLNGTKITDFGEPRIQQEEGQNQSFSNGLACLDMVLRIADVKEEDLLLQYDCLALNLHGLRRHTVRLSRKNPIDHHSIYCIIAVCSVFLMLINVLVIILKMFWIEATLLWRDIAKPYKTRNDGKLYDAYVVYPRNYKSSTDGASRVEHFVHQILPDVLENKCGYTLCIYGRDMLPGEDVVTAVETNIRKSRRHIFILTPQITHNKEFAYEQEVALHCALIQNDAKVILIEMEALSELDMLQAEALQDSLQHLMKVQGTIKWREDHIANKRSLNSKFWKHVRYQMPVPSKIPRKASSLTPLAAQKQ
# Numbers stand for hits; n = inactive.
SMILES,ST2 IL33 inh
COc1cccc(-n2cc(C(=O)NCCC(=O)N(C)C3CCCCC3)c3ccccc3c2=O)c1,n
Cc1nc(CN(C)C(=O)c2ccc3cccc(Cl)c3n2)cs1,n
CCOC(=O)C1=C(C)Nc2ncnn2C1c1ccccc1 (stereo not drawn),n
O=C(NCc1scnc1-c1ccccc1)C1CCC(=O)N(Cc2ccccn2)C1 (stereo not drawn),n
Cc1ccc(N=C2SC(C(=O)Nc3ccc(C(=O)O)cc3)CC(=O)N2C)cc1C (stereo not drawn),n
O=C(NCc1cccnc1)c1cccn2c(=O)c3cc4ccccc4cc3nc12,n
Cc1ccccc1OCCCC(=O)NC1CCCC1,n
Cc1ccc(-c2[nH]nc3c2C(c2cccc(F)c2)C(C#N)=C(N)O3)cc1 (stereo not drawn),n
Cc1cc(C)c(S(=O)(=O)N2CCN(c3ccccc3)CC2)cc1C,n
CCC(C)c1ccc(NC(=O)c2ccccc2[N+](=O)[O-])cc1 (stereo not drawn),n
CN(Cc1cnccn1)C(=O)CC1C(=O)NCCN1Cc1ccc(F)cc1Cl (stereo not drawn),n
Cc1csc(NC(=O)CCCc2nc3cccnc3n2Cc2ccc(F)cc2)n1,n
CCOc1ccc(C2Oc3c(cc(Br)cc3OC)C=C2[N+](=O)[O-])cc1OCC (stereo not drawn),43%
COc1ccc(Nc2nc3ccc(F)cc3s2)cc1,n
Cc1cc(C)n(-c2nc(-c3ccccc3)cc(-c3ccccc3O)n2)n1,n
COc1ccccc1Cc1nc(-c2nonc2N)no1,n
O=[N+]([O-])c1cccc2ccc(N3CCCCC3)nc12,30%
COc1ccc(NC(=O)c2noc3c2CCCCC3)cc1,n
Cc1nnc(CN(C)C(=O)CC(c2ccccc2)c2ccc3c(c2)OCO3)o1 (stereo not drawn),n
CCC(NC(=O)C1CCN(C(C)=O)CC1)c1ccnn1C (stereo not drawn),n
CN=c1scc(-c2ccc(Cl)cc2)n1C,n
O=[N+]([O-])c1cccc(-c2noc(COc3ccc(Cl)cc3)n2)c1,n
COc1ccc(NC(=O)CC2CCCCC2)c(OC)c1,n
Cc1ccc(-c2csc(NC(=O)CCCC(=O)O)n2)c(C)c1,n
CC(C)NC(=O)c1c(NC(=O)c2ccccc2F)sc2c1CCC2,n
SMILES,ST2 IL33 inh
COCCN(CC1CCCN(C2Cc3ccccc3C2)C1)C(=O)Cc1[nH]nc2ccccc12 (stereo not drawn),n
COc1ccc(NC(=O)C(Cc2ccccc2)N2C(=O)c3ccccc3C2=O)cc1 (stereo not drawn),n
COc1cccc(Nc2nc3ccccc3nc2NS(=O)(=O)c2ccc(NC(C)=O)cc2)c1,37%
Cc1cc(C)c(S(=O)(=O)N2CCN(c3cc(-c4ccccc4C)ncn3)CC2)cc1C,n
COC(=O)c1cc2n(n1)CCCN(C(=O)c1cccc3[nH]c(C)nc13)C2,n
COc1ccc(/C=C2\C(=O)N(c3ccc(Cl)c(C(=O)O)c3)N=C2C)cc1OC,n
COc1cc(/C=C/c2nc3ccccc3c(=O)n2-c2cccc([N+](=O)[O-])c2)ccc1O,n
Cc1ccccc1NC(=O)C(NS(=O)(=O)c1cccs1)C(C)C (stereo not drawn),n
CN(C)c1ccc(/C=C2\N=C(c3cccc([N+](=O)[O-])c3)OC2=O)cc1,n
O=C(O)COc1ccc(C2C3=C(CCCC3=O)OC3=C2C(=O)CCC3)cc1Br,n
CCN(CC)CCN1C(=O)C(=O)C(=C(O)c2ccc(F)cc2)C1c1ccc(OC)c(OC)c1 (stereo not drawn),n
CCN(CC)c1ccc(/C=C2\N=C(SC)SC2=O)cc1,63%
Cc1cc(C)c2ccc(CO)nc2c1O,n
CCOC(=O)C1C(=O)C=C(c2cccs2)CC1c1ccccc1OCC (stereo not drawn),n
COC(=O)c1ccc(C(=O)Nc2nc3ccc4sc(C)nc4c3s2)cc1,36%
CCOc1ccc(S(=O)(=O)Nc2ccc(I)cc2)cc1,n
Cc1ccc(C(C)C)c(OCC(=O)Nc2nc(C)cc(C)n2)c1,n
COc1cccc(C2=Nn3c(nnc3-c3ccccc3)SC2)c1,n
CCN1/C(=c2/sc3nc4ccccc4n3c2=O)C=Cc2cc(C)ccc21,n
CC(=O)NC(C(N)=O)C(SCc1ccccc1)c1c[nH]c2ccccc12 (stereo not drawn),n
O=C(COc1ccc(Cl)cc1Cl)Nc1ccc(S(=O)(=O)N2CCc3ccccc32)cc1,n
COc1ccc(O)c(C2=Nc3ccccc3N=C(c3ccc(F)cc3)C2)c1,32%
O=C1CC(Nc2ccc(N3CCOCC3)cc2)C(=O)N1c1cccc([N+](=O)[O-])c1 (stereo not drawn),47%
Cc1ccccc1C(=O)N1CCN(c2ccc([N+](=O)[O-])c(N3CCOCC3)c2)CC1,n
COc1ccc(Nc2nc(-c3nnc(-c4ccc(C)cc4)o3)nc3ccccc23)c(OC)c1,n
SMILES,ST2 IL33 inh
N#CC1=C(N)OC2=C(C(=O)CCC2)C1c1cccc(Cl)c1Cl (stereo not drawn),n
O=[N+]([O-])c1cc([N+](=O)[O-])c2cn(-c3ccccc3)nc2c1,n
CC(C)CCNC(=O)Cn1c(=O)n(CC2CCC(C(=O)N3CCCC3)CC2)c(=O)c2sccc21 (stereo not drawn),n
COc1ccc2nc(C)cc(Nc3ccccc3OC)c2c1,n
CC(C)c1ccc(NC(=O)c2ccc3c(c2)NC(=O)C2CCCCN32)cc1 (stereo not drawn),99%
CCc1cc2c(=O)c(-c3nc4ccccc4s3)coc2c(CN(CC)CC)c1O,n
O=[N+]([O-])c1ccccc1OCC(O)CN1CCN(c2ccccc2F)CC1 (stereo not drawn),n
COc1ccc2nc(C)cc(Nc3ccc(N(C)C)cc3)c2c1,52%
O=C1NC(=O)/C(=C\c2cc(Cl)c(OCc3ccc(F)cc3)c(Cl)c2)N1,n
COc1cccc(-n2c(O)c(C=Nc3ccc(Cl)cc3)c3ccccc3c2=O)c1,n
COc1ccc(C2C(C#N)=C(N)Oc3n[nH]c(-c4ccc(F)cc4)c32)cc1OC (stereo not drawn),31%
O=C(NCCN1CCc2ccccc2C1)c1cc(-c2cccs2)nc2ccccc12,n
CCCCn1c(=N)n(CCOc2ccc(C)cc2)c2ccccc21,n
Cc1cc(C)n(-c2ccc(C(F)(F)F)cc2[N+](=O)[O-])n1,n
CCOc1ccc(NC(=O)CSc2nc(C)nc3c2c(=O)n(C)c(=O)n3C)cc1,n
O=C(O)c1ccc(S(=O)(=O)N2CCCC2)cc1,35%
CCOc1ccc(C(=O)N(c2ccc(C(C)C)cc2)C2C=CS(=O)(=O)C2)cc1 (stereo not drawn),n
CC1CCC(C(=O)NC(C(=O)NCCCN2CCCC2=O)C(C)C)CC1 (stereo not drawn),n
COc1ccc(C=Nc2cc(Cl)c(N)c(Cl)c2)cc1,85%
CCc1ccc(-c2nc(CN3CCC(C(=O)NCCN4CCCC4)CC3)c(C)o2)cc1,n
O=C(CCS(=O)(=O)c1cccs1)Nc1ccc(C(=O)NCc2ccc3c(c2)OCO3)cc1,n
COc1ccc2c(=O)c(-c3ccc4c(c3)OCCCO4)coc2c1,n
Cc1cc(C)c(N2CCC(=O)N2)c(C)c1,33%
O=C(COc1ccccc1)N1CCN(S(=O)(=O)c2ccc([N+](=O)[O-])cc2)CC1,n
